Results filed as inconclusive are left out. Active and inactive are the calls of the source. Calls come from the whole dose curve; as a rule, active = well fitted cell-killing curve with a large enough effect; inconclusive = small, poorly fitted or top-dose-only effect; inactive = flat fitted curve, though single readings scatter.

The record followed here is PubChem BioAssay (NCATS).

This assay in a line: Cellular viability qHTS for adrenocortical cancer (ACC) cell line NCI-H295R (AID 1963990). Note: nearly all actives have a fitted effect of over 60% in size. The settings on record: CellTiter-Glo ATP luminescence, 48 h; series mostly up to 46.1 µM; activity change, negative = viability loss: at the top concentration. The text has this:
PI: Naris Nilubol, MD Surgical Oncology Program, National Cancer Institute (NCI) National Institute of Health (NIH), Bethesda, Maryland Adrenocortical cancer (ACC) is a rare malignancy with poor survival outcomes and few treatment options. Currently, mitotane is the only FDA-approved therapy for ACC. Although adjuvant radiation therapy is rarely utilized, it has the potential to improve survival in select cases. Through a quantitative high-throughput drug screen (qHTS), we identified auranofin (AF), a thioredoxin reductase (TXNRD) inhibitor, as a promising candidate drug. This study aims to evaluate whether AF can enhance the efficacy of radiation therapy in the treatment of ACC. Two human ACC cell lines, SW-13 and NCI-H295R, were screened using the National Center for Advancing Translational Sciences (NCATS) Pharmaceutical Collection (NPC) and the Mechanism Interrogation PlatE (MIPE) library (~4,991 compounds). CellTiter-Glo (Cat # G7570, Promega, Madison, WI) was utilized to measure cell viability. Described herein are the results of the corresponding viability assay.
PROTOCOL TABLE (as described by Inglese J, Shamu CE and Guy RK. 2007) SEQUENCE No. (e.g., 1, 2, 3, etc.); […] (e.g., Cells, Incubation, Reagent, etc.); VALUE; DESCRIPTION. 1; Cells; 5 uL; white, solid-bottom, 1536-well tissue-culture treated plates. 2; Time; overnight culture at 37C with 5% CO2. 3; Compounds and control; 23 nL; Kalypsis pin tool (Wako USA) equipped with a 1536-well pin head to transfer to the assay plates. 4; Time; 48 hours; 37C with 5% CO2. 5; Reagent; 4 uL; CellTiter-Glo luminescent substrate mix. 6; Time; 20 min at room temperature. 7; Detection; Luminescence; ViewLux plate reader NOTES (numbers refer to Sequence numbers above) 1. NCI-H295R cells were harvested from a T175 flask and resuspended in ITS-supplemented DMEM serum-free medium at a concentration of 300 000 cells/mL. Then 5 uL of resuspended cells were dispensed into each well of white, solid-bottom, 1536-well tissue-culture-treated plates using a multidrop combi dispenser. The plates were covered with stainless steel gasket lids. 2-3. The plates were cultured overnight at 37C with 5% CO2. Twenty-three nL of compounds (eight selected concentrations from the NPC / MIPE) or positive control (10 mM stock of bortezomib) in DMSO was transferred to each well of the assay plate using a pin tool (Kalypsys, San Diego, CA, USA). The final concentration of the compounds in the 5 uL assay volume ranged from 0.5 nM to 46 uM. 4-6. After 48 hours of incubation at 37C and 5% CO2, 4 uL of CellTilter-Glo luminescent substrate mix (Promega, Madison, WI, USA) was added to each well. Then the plates were incubated for 20 minutes at room temperature. 7. After incubation, luminescence was measured using a ViewLux plate reader (PerkinElmer, Waltham, MA, USA) with a clear filter was used to measure the number of metabolically competent cells. To determine compound activity in the qHTS assay, the titration-response data for each sample was plotted and modeled by a four-parameter logistic fit yielding IC50 and efficacy (maximal response) values. Raw plate reads for each titration point were normalized relative to positive control ([…], 100% inhibition) and DMSO-only wells (basal, 0%). REFERENCES: Inglese J, Shamu CE and Guy RK, Reporting data from high throughput screening of small molecule libraries, Nature Chemical Biology, 2007, 3(8): 438-441. doi.org/10.1038/nchembio0807-438.
For orientation: Quantitative high-throughput screening tests each substance at several concentrations.
Consider `Nc1ccc([N+](=O)[O-])cc1`, for which the “activity change, negative = viability loss” value was -5.03% [at 92.7 µM] (inactive).
As to `O=C(CCCN1CCC2(CC1)C(=O)NCN2c1ccccc1)c1ccc(F)cc1`, the “activity change, negative = viability loss” value is -13.7% (inactive).
For the molecule `NCC(CC(=O)O)c1ccc(Cl)cc1` (stereo not given), the activity change, negative = viability loss is -4.36% [at 0.587 µM] (inactive).
As for `c1ccc2c(c1)Sc1ccccc1N2CC1CN2CCC1CC2` (stereo not given), the Potency was 16.4 µM (active).
As for `C#CCOC(C(=O)OCCN(C)C)(c1ccccc1)c1ccccc1`, the “activity change, negative = viability loss” value was 4.94% (inactive).
Consider `O=C(Nc1ccc(Br)cc1)c1cc(Br)cc(Br)c1O`, for which the Potency was 10.3 µM (active).
For the molecule `O=C(O)CCCCCCNC1c2ccccc2CCc2ccccc21`, the “activity change, negative = viability loss” value is -28.3% (inactive).
Same read-out and setting: the figure for `CC(C)(C)c1ccc(O)cc1` is -16.1% (inactive); for `c1ccc2c(CN3CCNCC3)cccc2c1` it is 6% (inactive).
On the same count and under the same terms, the result for `Cc1cccc(Cc2cnc[nH]2)c1C` reads -19.4% (inactive); that for `CCc1ccc(C2CCNCC2)cc1`, 1.63% (inactive); that for `CN1C(=O)[C@@H](NC(=O)[C@H](CCC(F)(F)F)[C@H](CCC(F)(F)F)C(N)=O)N=C(c2ccccc2)c2ccccc21`, -1.69% (inactive).
Consider `CN1C(=O)CCS(=O)(=O)C1c1ccc(Cl)cc1` (stereo not given), for which the Potency result is “inactive”.
In the case of `NC(=O)[C@@H](CC1CC1)[C@@H](CCC(F)(F)F)C(=O)N[C@H]1N=C(c2ccccc2)c2cccc(F)c2NC1=O`, the “activity change, negative = viability loss” value was -8.59% (inactive).
With `C[CH2][Hg][S]c1ccccc1C(=O)O`, the Potency is 1.64 µM (active).
In the case of `CC(C)[C@H]1C(=O)N[C@H](CO)Cc2c[nH]c3cccc(c23)N1C`, the “activity change, negative = viability loss” value is -24.6% [at 20 µM] (inactive).
As to `C[C@]12CC[C@H](O)CC1=CC[C@@H]1[C@@H]2CC[C@]2(C)C(=O)CC[C@@H]12`, the Potency result was “inactive”.
On to `CCN(CC)C(=O)[C@@H]1C=C2c3cccc4[nH]cc(c34)C[C@H]2N(C)C1`, for which the “activity change, negative = viability loss” value was -25.4% [at 178 µM] (inactive).
Regarding `CNC(=O)Oc1cccc2ccccc12`, the “activity change, negative = viability loss” value is -1.43% (inactive).
Same read-out and setting: the figure for `O=[N+]([O-])c1ccc([As](=O)(O)O)cc1` is 9.5% (inactive).
On the same count and under the same terms, the result for `CCOC(=O)c1ncn2c1CN(C)C(=O)c1c(I)cccc1-2` reads 2.72% (inactive).
Consider `CCOC(=O)CC(SP(=S)(OC)OC)C(=O)OCC` (stereo not given), for which the Potency result was “inactive”.
Same read-out and setting: the figure for `CCCN(CCC)c1c([N+](=O)[O-])cc(S(N)(=O)=O)cc1[N+](=O)[O-]` is 7.94 µM (active); for `C[C@](O)(COc1ccc(C#N)cc1)C(=O)Nc1ccc(C#N)c(C(F)(F)F)c1` it is 17.8 µM (active).
Take `CN(C)CCc1c[nH]c2ccc(O)cc12`: the “activity change, negative = viability loss” value is -31.3% [at 92.7 µM] (inactive).
On to `c1ccc2c(c1)sc1ccccc12`, for which the “activity change, negative = viability loss” value was -0.145% (inactive).
For the molecule `CC1=C(O)C(=O)C=C2C1=CC=C1[C@@]2(C)CC[C@@]2(C)[C@@H]3C[C@](C)(C(=O)O)CC[C@]3(C)CC[C@]12C`, the Potency was 6.31 µM (active).
In the case of `Cc1c(N)nc([C@H](CC(N)=O)NC[C@@H](N)C(N)=O)nc1C(=O)N[C@H](C(=O)N[C@@H](C)[C@H](O)[C@@H](C)C(=O)N[C@@H](C(=O)NCCc1nc(-c2nc(C(=O)NCCC[S+](C)C)cs2)cs1)[C@@H](C)O)C(O[C@H]1O[C@H](CO)[C@H](O)[C@@H](O)[C@H]1O[C@H]1O[C@H](CO)[C@@H](O)[C@H](OC(N)=O)[C@@H]1O)c1cnc[nH]1` (stereo not given in full), the “activity change, negative = viability loss” value is -13.2% [at 20 µM] (inactive).
The same measure, in the same setting: the result for `Cc1ccc(Cl)c(O)c1` reads -18.9% (inactive); that for `CN1C2CCC(C)(C)C1CC(OC(=O)C(O)(c1cccs1)c1cccs1)C2` (stereo not given), -5.04% (inactive).
On the same count and under the same terms, the result for `CC(C)(C)NCC(O)c1cc(Cl)c(N)c(C(F)(F)F)c1` (stereo not given) reads -2.94% (inactive).
Still for that read-out and setting: the figure for `O=C(O)c1nn(Cc2ccc(Cl)cc2Cl)c2ccccc12` is -17.3% (inactive); for `CCCN1CCO[C@@H]2c3cc(O)ccc3OC[C@H]21` it is -1.59% (inactive).
For `Cc1ccc(-c2nc3ccc(C)cn3c2CC(=O)N(C)C)cc1`, the “activity change, negative = viability loss” value is -15.5% (inactive).
Same read-out and setting: the result for `NCCc1ccc(O)cc1` reads -4.16% (inactive).
Still for that read-out and setting: the figure for `O=C(O)c1ccc(=O)[nH]c1` is -1.53% (inactive).
As for `O=C(N[C@H]1CN2CCC1CC2)c1ccc(Cl)cc1`, the “activity change, negative = viability loss” value was 5.86% (inactive).
The same measure, in the same setting: the result for `O=c1[nH]c2ccccc2n1C1CCNCC1` reads -4.53% (inactive); that for `COC1=C[C@@H]2[C@@H]3Cc4ccc(OC)c(O)c4[C@]2(CCN3C)CC1=O`, -2.42% (inactive).
With `CCN1CCN(C(=O)Cc2ccc(Nc3ncc(F)c(Nc4ccc(C(=O)Nc5ccccc5Cl)cc4)n3)cc2)CC1`, the Potency is 3.55 µM (active).
